High-throughput results as filed in PubChem.
Hits are enriched below; roughly 2% of the tested compounds scored in any of these assays.
Fh CTSL1 inh – Fasciola hepatica cathepsin L1 inhibitors, primary screen, counter-screen for PFM18AAP inhibitor project, biochemical, QFRET, fluorogenic peptide substrate | recombinant F. hepatica cathepsin L1, Z-Leu-Arg-MCA fluorescence | inhibition, % at 5.96 µM | 0.49% of 300,000 active | AID 1906, 2009;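 active = inhibition above the mean of all tested compounds plus 3 SD, set per screening campaign, cut at about 17% in these data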;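 note: 0% = plate median of test compound wells and 100% = 1 µM Z-Phe-Ala-diazomethylketone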
NALP1 yeast inh – NALP1 inflammasome inhibitors in reconstituted yeast, colorimetric, S. cerevisiae, triplicate retest. 0.61% of 280,000 active. inhibition, % at 10 µM. AID 2071, 2009. S. cerevisiae NALP1/ASC/caspase-1 growth, X-gal OD620, 72 h; in the data active = inhibition mostly above about 24%, no sharp cut-off; inactive = mostly below about 32%
APOBEC3G inh – APOBEC3G DNA deaminase inhibitors, primary screen, biochemical, fluorescence, single-stranded DNA substrate, uHTS; DNA dC->dU-editing enzyme APOBEC-3G (Homo sapiens), Q9HC16; recombinant A3G, ssDNA deamination FAM/TAMRA fluorescence; inhibition, % at 20 µM; 0.28% of 330,000 active; AID 493012, 2011;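 active = inhibition of at least 40% at 20 µM, with no more than 30% in the related APOBEC3A deaminase screen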;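 note: plate controls were DMSO wells with A3G for no effect and wells lacking A3G enzyme for full effect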
A3A deaminase – APOBEC3A ssDNA deaminase inhibitors, primary screen, selectivity assay for APOBEC3G inhibitor project, biochemical, FAM/TAMRA oligo cleavage fluorescence; inhibition, % at 20 µM; recombinant A3A, FAM/TAMRA ssDNA deamination fluorescence; AID 493011, 2011; 0.41% of 330,000 active;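 active = at least 40% inhibition at 20 µM here, with at most 30% in a related deaminase screen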;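 note: plate controls were A3A with DMSO for no effect and wells lacking A3A enzyme for full effect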
Target sequence (P31941 whole entry, looked up): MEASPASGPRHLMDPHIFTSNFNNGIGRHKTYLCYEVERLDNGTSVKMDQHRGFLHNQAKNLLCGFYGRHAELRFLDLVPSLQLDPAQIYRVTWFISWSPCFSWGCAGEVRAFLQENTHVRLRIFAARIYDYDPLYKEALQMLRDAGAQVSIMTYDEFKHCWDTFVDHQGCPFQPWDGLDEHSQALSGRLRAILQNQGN
HGIII-sPLA2 inh – human group III sPLA2 inhibitors, primary screen, biochemical, QFRET, BODIPY PC-A2 liposome substrate. inhibition, % at 12.2 µM. QFRET BODIPY PC-A2 liposome hydrolysis, fluorescence. 0.56% of 370,000 active;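 active = inhibition above mean plus 3 SD of compounds lying within the high and low control bounds, cut at about 19% in these data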;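 note: 0% = median of test compound wells and 100% = no enzyme DMSO wells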
* hit, by the source's call; nt = no result given.

SMILES | Fh CTSL1 inh | NALP1 yeast inh | APOBEC3G inh | A3A deaminase | HGIII-sPLA2 inh
C/C(=N\Nc1cccc2cccnc12)c1ccccn1 | 3 | -2 | 1 | 2 | 10
NNC(=O)C1COc2cc3ccccc3cc2O1 (stereo not given) | -3 | 1 | 0 | 61* | -6
COc1ccccc1CN(C)C(=O)C1CCCN(c2nc3ccccc3o2)C1 (stereo not given) | nt | nt | nt | nt | -6
CCOC(=O)NC(=O)C(=CNc1ccccc1C)C(=O)NC(=O)OCC | -2 | 16 | -8 | -3 | 15
O=C(C1CCN(c2ncnc3c2sc2cccc(F)c23)CC1)N1CCN(Cc2ccc(F)cc2)CC1 | nt | nt | nt | nt | -7
COc1ccc(COC[C@H](C)N2C[C@@H](C)[C@H](CN(C)S(=O)(=O)c3ccc(F)cc3)OCCCC[C@H](C)Oc3ccc(NC(=O)Nc4ccccc4)cc3C2=O)cc1 | nt | nt | nt | nt | -3
COc1ccc(CNC(=O)Oc2ccccc2)cc1Cl | 19* | 22 | 4 | 2 | 4
CC1CCCC(NS(=O)(=O)c2ccc3c(c2)OCCO3)C1C (stereo not given) | 2 | 27* | -7 | -4 | -7
CCCC[C@H](C(=O)N(C)c1ccccc1)[C@@H](O)c1ccc(Cl)cc1 | nt | nt | nt | nt | -2
COc1ccc(CNC(=O)COc2cc3c(c4oc(=O)cc(C)c24)CCC(C)(C)O3)c(OC)c1 | nt | nt | nt | nt | -5
CN(C(=O)c1cc2c(=O)n3ccccc3nc2n1C)C1CCCCC1 | 18* | -2 | 8 | -1 | 5
O=C(NC1CCN(Cc2ccccc2)C1)c1cc(COc2ccc(F)cc2F)on1 (stereo not given) | 3 | 28* | 2 | -1 | -5
CC(NC(=O)C(=O)N1CCOCC1)C(c1cccs1)N1CCN(c2ccc(F)cc2)CC1 (stereo not given) | 26* | -21 | 4 | -1 | 7
CCN(CC)c1ccc(/C=C(\C#N)C(=O)NCc2ccco2)cc1 | 23* | 31 | nt | nt | -6
COc1ccc2c(c1)c(=O)oc1cc(OCC(=O)N3CCCC(C)C3)ccc12 (stereo not given) | 3 | 13 | -5 | 8 | 1
Oc1ccc2ccccc2c1C=NC12CN3CCN(CN(C3)C1)C2 | 32* | -6 | 7 | -2 | -3
O=C(Nc1cccc(C(F)(F)F)c1)O[C@@H]1CC[C@@]23CCCN2C(=O)CCC[C@H]3C1 | nt | nt | nt | nt | 2
Cc1cc(C)cc(N(CC(=O)NC2CCC(C)CC2)S(=O)(=O)c2ccccc2)c1 (stereo not given) | nt | nt | nt | nt | 4
C/C(CC(=O)Nc1ccc(Cl)c(C(F)(F)F)c1)=N\NC(N)=S | 40* | -31 | -3 | -2 | -7
Cn1c(=O)n(C)c2cc(S(=O)(=O)NCC(=O)O)ccc21 | -2 | 7 | -5 | -3 | 1
C=C(C)CN(CC)c1nc(N)c2c(N)nc3c(c2c1C#N)CC(=O)N3C12CC3CC(CC(C3)C1)C2 | 4 | -9 | 2 | 2 | -5
COC(=O)CN(c1cc(OC)ccc1OC)S(=O)(=O)c1ccc(OC)c(OC)c1 | -2 | 29* | 1 | 3 | 0
Cc1ccc(N2CN(Cc3cccnc3)CNC2=S)c(C)c1 | 2 | 15 | -9 | -2 | 8
CN(C)S(=O)(=O)c1cccc(C(=O)N/N=C\c2cccc(C#N)c2)c1 | nt | nt | nt | nt | 3
O=C(NCCc1ccc2c(c1)OCO2)c1cc(-c2ccccc2)c(N2CCOCC2)s1 | nt | nt | nt | nt | 1
SMILES | Fh CTSL1 inh | NALP1 yeast inh | APOBEC3G inh | A3A deaminase | HGIII-sPLA2 inh
COc1ccc(C2CC(c3cccs3)=NN2c2nc(-c3ccccc3)cs2)cc1OC (stereo not given) | 34* | 28 | 23 | -1 | 2
CSc1nc2ccsc2c(=O)n1-c1ccccc1 | 18* | 3 | -1 | 0 | -4
Nc1c(Cl)ncnc1N/N=C/c1ccccn1 | 7 | 94* | nt | nt | -5
COc1ccc(Cc2noc(CN(C)CCN3CCc4ccccc4C3)n2)cc1OC | 1 | 29* | -6 | -6 | 3
C[C@H](CCCCC1(C)OCCO1)CCC(=O)N(c1ccccc1)c1ccccc1 | nt | nt | nt | nt | -4
COc1ccc(/C=N\NC(=O)COc2ccc(C(C)(C)C)cc2)cc1Cn1nc(C)cc1C | 0 | 38* | -2 | 0 | -4
COc1ccccc1/C=N/NC(=O)c1nnn(-c2nonc2N)c1-c1cccs1 | 0 | 37* | -2 | -5 | nt
COc1cc(C(=O)Nc2ccccc2C(=O)Nc2ccccn2)cc(OC)c1OC | -3 | 22 | -4 | -5 | -1
